Here are results for five compounds from PubChem BioAssay (NCATS).

SMILES strings stand for the structures. Results filed as inconclusive are left out. A number with no mark means an inactive call. The source made the active and inactive calls. Calls follow the shape of the dose curve; as a rule, active = well fitted curve in the direction sought with a large enough effect; inconclusive = small, poorly fitted or top-dose-only effect, or another doubt; inactive = no such curve, though single readings can be large; an effect the other way counts as inactive or inconclusive.

Test [1] in a line: P-glycoprotein substrates identified in KB-8-5-11 adenocarcinoma cell line, qHTS therapeutic library screen (AID 1346987). Also: nearly all actives have a fitted effect of over 65% in size. Also: potency is read from the fitted curve at half-maximal effect. The settings on record: KB-8-5-11 (P-gp overexpressing) viability, CellTiter-Glo, 72 h; series mostly up to 44.5 µM. The procedure, abridged:
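KB-8-5-11: colchicine-selected sub-line of KB-3-1 over-expressing P-gp; assay medium lacked colchicine. 72 h drug exposure at 37 degree C, CellTiter-Glo.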
(In general: qHTS replaces the single test concentration by a dilution series.)

A short description of test [2]: qHTS assay for cell viability of HEK293 cells (AID 743288). Also: % is scaled to controls: 0 for no effect and ±100 for the full control effect; nearly all actives have a fitted effect of over 50% in size. Particulars: ATP luminescence (CellTiter-Glo), 18 h; max response: hits give low values. In a few lines: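 The Tox21 protocol used parental HEK293 cells treated for 18 h at 37 C with compounds delivered by pintool; ATP-coupled luminescence after 30 min at room temperature gave viability.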
The nature of test [3]: qHTS assay for cell viability of the p53RE-bla HCT-116 cell line (AID 743292). Also: % is scaled to controls: 0 for no effect and ±100 for the full control effect; nearly all actives have a fitted effect of over 55% in size. The settings on record: p53RE-bla HCT-116 viability, ATP luminescence, 16 h; series mostly up to 95 µM. In a few lines:
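ATP-based luminescent viability (CellTiter-Glo, 30 min RT) after 16 h compound treatment at 37 C of p53RE-bla HCT-116 cells, seeded at 4,000 cells/well and rested 5 h before dosing.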

The nature of test [4]: P-glycoprotein substrates identified in KB-3-1 adenocarcinoma cell line, qHTS therapeutic library screen (AID 1346986). Also: nearly all actives have a fitted effect of over 60% in size. Particulars: KB-3-1 parental cells viability, CellTiter-Glo, 72 h; series mostly up to 44.5 µM. In a few lines:
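Counter-screen: cherry-picked hits retested in the KB pair and in HEK-293 pcDNA/MDR-19 cells ± tariquidar. Primary screen used 72 h CellTiter-Glo viability in KB-3-1 and KB-8-5-11.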

On to `COC1CC(OC2CCC3(C=O)C(CCC4C3CCC3(C)C(C5=CC(=O)OC5)CCC43O)C2)OC(C)C1OC1OC(CO)C(O)C(O)C1O` (stereo not given), for which the Potency in test [1] was 0.172 µM (active).
The same measure, in the same setting: to `C=C1[C@@H]2CC[C@@]3(C)[C@H](c4ccoc4)OC(=O)C[C@]13O[C@H]1CC(=O)C(C)(C)[C@H](C(OC(C)=O)C(=O)OC)[C@]12C` (stereo not given in full) belongs “inactive”.
As for `COC1=CC(=O)O[C@@H](/C=C/c2ccccc2)C1`, the max response in test [2] was -13.6%. In addition, the Potency entry in test [3], in test [4] and in test [1] was “inactive” each time.
As for `COC1CC(O[C@H]2CC[C@@]3(C)C(=CCC4C3C(O)[C@@H](O)[C@]3(C)[C@@H](C(C)=O)CC[C@]43O)C2)OC(C)C1OC1CC(OC)C(OC2OC(C)C(O)C(O)C2O)C(C)O1` (stereo not given in full), the outcome in test [4] and in test [1] was “inactive [at 9.29 µM]” in each case.
On to `Cn1ncnc1COc1nn2c(-c3c(F)cccc3F)nnc2cc1C1CCC1`, for which the Potency entry in test [4] and in test [1] was “inactive” throughout.
